# Source: PubChem BioAssay (NCI)
# The panel holds about 83,000 compounds, 20% with a hit somewhere; the sample as a whole holds those more often.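 The test compound was applied at a single concentration to cells in 96-well plates for 48 hours, and percent growth was recorded.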 Values without a mark were called inactive. Calls of active or inactive are those of the source. How the source made its calls: active means growth percent below 10; inactive means the rest.
# Test system: SNB-19 CNS
# Test: NCI-60 one-dose screen, 48 h (100 = growth as untreated, 0 = no growth, -100 = all killed)
# Conditions: 10 µM unless noted
row,SMILES,growth
1,CCCCCC1CCCCN1C(=O)OCC (configuration not stated),105%
2,Cn1cc(-c2nc(-c3c[nH]c4ncccc34)cs2)c2cc(Br)ccc21,108%
3,O=C(N/N=C\c1ccccc1O)C1CC1,101%
4,COc1ccc(OCC(CO)N2CCN(c3ccccc3)CC2)cc1 (configuration not stated),96.6%
5,Cn1cc(-c2nc(-c3c[nH]c4ncccc34)cs2)c2ccccc21,92.8%
6,CC1(C)CC[C@]2(C(=O)Nc3ccccn3)CC[C@]3(C)C(=CC[C@@H]4[C@@]5(C)C/C(=C/c6ccncc6)C(=O)C(C)(C)[C@@H]5CC[C@]43C)[C@@H]2C1,58.4%
7,C=C(C)[C@@H]1CC[C@]2(C(=O)O)CC[C@]3(C)[C@H](CC[C@@H]4[C@@]5(C)C/C(=C/c6cccc(I)c6)C(=O)C(C)(C)[C@@H]5CC[C@]43C)[C@@H]12,38%
8,Oc1cccc2oc(=S)[nH]c12,106%
9,CC(=O)O[C@H]1CC[C@@]2(C)C(=CC[C@@H]3[C@@H]2CC[C@]2(C)C(=O)N(O)C(=O)C[C@@H]32)C1,95.5%
10,COc1ccc2c(c1)c(-c1nc(-c3c[nH]c4ncccc34)cs1)cn2C,92.7%
11,O=C(O)c1cccc2c1Cc1cc([N+](=O)[O-])ccc1-2,108%
12,CCOc1ccc(NC(=O)c2ccccc2-c2ccccc2C(=O)O)cc1,98.8%
13,O=c1c2sc3ncc(Br)cc3c2ncn1-c1cccc(Cl)c1,89.5%

# Test system: U251 CNS
# Test: as above
# Conditions: 10 µM unless noted
row,SMILES,growth
1,Cn1c(/C(C#N)=C/c2ccc3ccccc3c2)cc2ccccc21,34.1%
2,Cn1cc(-c2nc(-c3c[nH]c4ncccc34)cs2)c2cc(F)ccc21,36.7%
3,CC(=O)N1N=C(c2ccc(C)cc2)CC1c1ccc(Oc2ccc(Br)cc2)cc1 (configuration not stated),75.3%
4,NC1=NN=C2N(N)C(=O)c3cnn(-c4ccccc4)c3N2c2nc(-c3ccccc3)cc(-c3ccccc3)c21,96.3%
5,Fc1ccc2nc(-c3cc(-c4ccc5c(c4)OCO5)n[nH]3)[nH]c2c1,41.1%
6,CN(C)c1ccc(-c2ccc(-c3ccc(C(=N)N)c(F)c3)s2)cc1,-96.2% (active)
7,Cc1c(C)c2c(c(C)c1NC(=O)CCCCCCC(=O)O)CCC(C)(CCCC(C)CCCC(C)CCCC(C)C)O2 (configuration not stated),68.9%
8,Cc1cc(C)nc(NC(N)=NCCc2ccccc2)n1,31.6%
9,C=C(C)[C@@H]1CC[C@]2(C(=O)O)CC[C@]3(C)[C@H](CC[C@@H]4[C@@]5(C)C/C(=C/c6ccc(OC)cc6)C(=O)C(C)(C)[C@@H]5CC[C@]43C)[C@@H]12,25.4%
10,COc1ccc2[nH]cc(-c3nc(-c4c[nH]c5ncccc45)cs3)c2c1,34.8%
11,CCc1ccc(-c2ccc(Nc3ccccc3)nn2)cc1S(N)(=O)=O,80.8%
12,Cn1cccc1/C=C1/SC(=S)N(CCc2ccc(O)cc2)C1=O,41.8%
13,CN1CCN(CCOc2ccc(-c3cnc4c(-c5ccccc5F)cnn4c3)cc2)CC1,2.35% (active)
14,O=c1c(CNc2ccc(S(=O)(=O)Nc3ncccn3)cc2)coc2ccccc12,93.3%
15,Cc1ccc(-c2nc([P+](c3ccccc3)(c3ccccc3)c3ccccc3)c(N3CCOCC3)o2)cc1,12.4%
16,O=C1OC(c2ccc(Cl)c(Cl)c2)=C/C1=C/c1cccc([N+](=O)[O-])c1,99.2%
17,COc1ccccc1-n1cnc(N)c1C(=O)c1cc(OC)c(OC)c(OC)c1,36.8%
18,COc1ccc2c(c1)C/C(=C\c1cc(-c3ccc4c(c3)OCO4)n[nH]1)C2=O,94.8%
19,CN(C)CCCC1(c2ccc(F)cc2)OCc2cc(-c3ccc(C(F)(F)F)nc3)ccc21 (configuration not stated),57.1%
20,O=c1c(CNc2ccc(S(=O)(=O)Nc3nccs3)cc2)coc2ccccc12,95.4%

row,SMILES,growth
1,Cc1ccc2c(c1)c(-c1nc(-c3c[nH]c4ncccc34)cs1)cn2C,98.6%
2,CC1(C)C(=O)/C(=C\c2ccco2)C[C@]2(C)[C@H]3CC[C@@H]4[C@@H](C(=O)/C=C/c5ccco5)CC[C@@]4(C)[C@]3(C)CC[C@@H]12,50.7%
3,Cc1ccc(-c2nc([P+](c3ccccc3)(c3ccccc3)c3ccccc3)c(N3C[C@H]4C[C@H](C3)c3cccc(=O)n3C4)o2)cc1,58.8%
4,C=C(C)[C@@H]1CC[C@]2(CN)CC[C@]3(C)[C@H](CC[C@@H]4[C@@]5(C)CCC(=O)NC(C)(C)[C@@H]5CC[C@]43C)[C@@H]12,53.4%
5,Nc1c(Cl)cc(N=Nc2ccccc2)cc1Cl,94.5%
6,CC(=O)O[C@H]1CC[C@]2(C)[C@H]3C(=O)C=C4[C@@H]5C[C@](C)(C(=O)N6CCCNCC6)CC[C@]5(C)CC[C@@]4(C)[C@]3(C)CC[C@H]2C1(C)C,-94.5% (active)
7,CCCCCC1CCCCN1C(=O)OCC (configuration not stated),96.7%
8,Cn1cc(-c2nc(-c3c[nH]c4ncccc34)cs2)c2cc(Br)ccc21,72.9%
9,O=C(N/N=C\c1ccccc1O)C1CC1,103%
10,COc1ccc(OCC(CO)N2CCN(c3ccccc3)CC2)cc1 (configuration not stated),97.3%
11,Cn1cc(-c2nc(-c3c[nH]c4ncccc34)cs2)c2ccccc21,96.6%
12,CC1(C)CC[C@]2(C(=O)Nc3ccccn3)CC[C@]3(C)C(=CC[C@@H]4[C@@]5(C)C/C(=C/c6ccncc6)C(=O)C(C)(C)[C@@H]5CC[C@]43C)[C@@H]2C1,10.3%
13,C=C(C)[C@@H]1CC[C@]2(C(=O)O)CC[C@]3(C)[C@H](CC[C@@H]4[C@@]5(C)C/C(=C/c6cccc(I)c6)C(=O)C(C)(C)[C@@H]5CC[C@]43C)[C@@H]12,18.4%
14,Oc1cccc2oc(=S)[nH]c12,109%
15,CC(=O)O[C@H]1CC[C@@]2(C)C(=CC[C@@H]3[C@@H]2CC[C@]2(C)C(=O)N(O)C(=O)C[C@@H]32)C1,69.3%
16,COc1ccc2c(c1)c(-c1nc(-c3c[nH]c4ncccc34)cs1)cn2C,75.3%
17,O=C(O)c1cccc2c1Cc1cc([N+](=O)[O-])ccc1-2,104%
18,CCOc1ccc(NC(=O)c2ccccc2-c2ccccc2C(=O)O)cc1,112%
19,O=c1c2sc3ncc(Br)cc3c2ncn1-c1cccc(Cl)c1,33.4%
